From PubChem BioAssay
Sampled rows, rich in hits. Any-hit rate of the full collection: about 9.4%.
NPC1 prom act: qHTS Assay for NPC1 Promoter Activators. Huh7 NPC1 promoter luciferase reporter, 24 h. hit rate 2.4% among 320,000. Potency, µM (top dose mostly 9.22 µM), usual class: activators; further: nearly all actives have a fitted effect of over 60% in size
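Luminescence read-out of NPC1 promoter-driven luciferase in stably transfected Huh7 cells; compounds delivered in DMSO and left 24 h at 37C, 5% CO2, qHTS titration format.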
Rab9 prom act: qHTS Assay for Rab9 Promoter Activators; Huh7 Rab9 promoter-luciferase reporter, luminescence, 24 h; Potency, µM (doses to about 9.22 µM), actives largely listed as activators; hit rate 2.8% among 320,000; AID 485297, 2010; further: nearly all actives have a fitted effect of over 60% in size
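Luminescence from Amplite-detected luciferase (10 minutes, ambient) reports Rab9 promoter activation. Before that, stable Rab9-luciferase Huh7 cells (1500/well, reduced-serum OP-MEM I plus 10% FBS) were exposed to compound for 24 hours at 37C.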
FLuc counter: qHTS profiling assay for firefly luciferase inhibitor/activator using purifed enzyme and Km concentrations of substrates (counterscreen for miR-21 project). Potency, µM (doses to about 57.5 µM), hits mostly inhibitors. Luciferin 4-monooxygenase (Photinus pyralis), P08659. purified FLuc, Km substrates, luminescence inhibition. hit rate 6.9% among 360,000; further: nearly all actives have a fitted effect of over 55% in size
Target sequence (P08659 whole entry, looked up): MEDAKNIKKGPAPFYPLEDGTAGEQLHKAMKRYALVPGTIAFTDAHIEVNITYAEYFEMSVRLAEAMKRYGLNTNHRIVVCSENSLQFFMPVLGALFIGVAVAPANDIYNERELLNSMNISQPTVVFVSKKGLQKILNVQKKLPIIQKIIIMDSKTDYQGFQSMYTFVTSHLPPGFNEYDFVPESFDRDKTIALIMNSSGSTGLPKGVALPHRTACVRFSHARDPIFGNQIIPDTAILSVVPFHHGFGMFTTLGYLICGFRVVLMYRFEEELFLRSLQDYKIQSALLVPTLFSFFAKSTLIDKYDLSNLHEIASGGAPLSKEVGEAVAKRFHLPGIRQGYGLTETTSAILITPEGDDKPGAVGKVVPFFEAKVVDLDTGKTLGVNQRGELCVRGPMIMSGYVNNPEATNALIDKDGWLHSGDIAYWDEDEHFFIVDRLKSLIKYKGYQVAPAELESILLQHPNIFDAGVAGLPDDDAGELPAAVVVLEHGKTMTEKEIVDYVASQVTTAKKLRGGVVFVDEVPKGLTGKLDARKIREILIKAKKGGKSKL
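Purified P. pyralis luciferase, 10 nM final, with Km-level 10 uM D-luciferin and 10 uM ATP in 50 mM Tris acetate pH 7.5, 10 mM Mg acetate, 0.01% Tween-20, 0.05% BSA; 6-point qHTS titration about 60 µM downward; luminescence read.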
ELG1 DNA repair: qHTS screen for small molecules that inhibit ELG1-dependent DNA repair in human embryonic kidney (HEK293T) cells expressing luciferase-tagged ELG1. AID 504467, 2011. hit rate 2.3% among 330,000. Potency, µM (highest dose often 46.1 µM), usual class: inhibitors. HEK293T ELG1-luciferase reporter, luminescence, 16 h; DNA damage induced by 5-fluorouridine; further: nearly all actives have a fitted effect of over 55% in size
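Reporter activity after DNA damage by 5-fluorouridine is monitored. Compound-treated cells incubate 16 hr at 37 °C, then ONE-Glo is added for 30 min before luminescence reading.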
ELG1 genotox: qHTS screen for small molecules that induce genotoxicity in human embryonic kidney (HEK293T) cells expressing luciferase-tagged ELG1. Potency, µM (top dose mostly 46 µM), most hits filed as activators. HEK293T ELG1-luciferase reporter, luminescence, 16 h. hit rate 1.3% among 330,000; further: nearly all actives have a fitted effect of over 60% in size
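Quantitative HTS format in 1536-well plates. HEK293T ELG1-luciferase reporter cells receive test compound and are incubated 16 hr at 37 °C, 5% CO2; ONE-Glo added, 30 min room temperature, then luminescence read.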
SMN2 splice enh: qHTS Assay for Enhancers of SMN2 Splice Variant Expression; HEK293 SMN2-luciferase splicing reporter, luminescence, 30-36 h; Potency, µM (top dose mostly 46.1 µM), actives largely listed as activators; hit rate 2.8% among 210,000; further: nearly all actives have a fitted effect of over 55% in size
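HEK293 cells carry an SMN2 minigene-luciferase reporter in which exon 7 inclusion puts luciferase in frame. Cells were seeded at 2000 cells/well, attached for 10-12 hours, then exposed to compounds for 30-36 hours at 37C before ONE-Glo luminescence.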
Numbers stand for hits; 0 = inactive; ? = inconclusive; - = no result given; [ ] = another dose, or the depositor's remark. The call rests on the fitted dose curve; in most records, active means well fitted curve in the direction sought with a large enough effect; inconclusive means small, poorly fitted or top-dose-only effect, or another doubt; inactive means no such curve, though single readings can be large; an effect the other way counts as inactive or inconclusive.

SMILES	NPC1 prom act	Rab9 prom act	FLuc counter	ELG1 DNA repair	ELG1 genotox	SMN2 splice enh
NC(=NCc1ccc(Cl)c(Cl)c1)NC(=O)c1nc(Cl)c(N)nc1N	-	-	-	-	-	0
Cc1ccc(C(C(=O)NC2CCCCC2)N(Cc2ccccc2)C(=O)Cc2c[nH]c3ccccc23)o1 (configuration not stated)	0	0	0	?	0	0
Cc1ccc(-c2nnc(Nc3ccccc3)o2)cc1	?	0.126µM	0.151µM	?	0.146µM	0.398µM
CCOC(=O)c1cnc2c(ccc3ccccc32)c1Nc1ccc(C(C)=O)cc1	-	-	0	-	-	0
Oc1[nH]c2ccccc2c1N=Nc1ccccc1F	?	?	?	?	?	22µM
O=C(Nc1noc2ccccc12)c1cccc(F)c1	-	-	2.4µM	-	-	?
COc1cc(NCc2ccccc2O)c2ncccc2c1	0	0	0	0	0	-
O=S(=O)(Cc1noc(-c2ccccc2Cl)n1)c1ccccn1	1.6µM	1.4µM	11µM	?	?	-
CCOC(=O)C1CCN(C(=O)COC(=O)/C=C/c2cccc(OC)c2OC)CC1	-	-	-	0	0	-
Clc1cccc(-c2ccc(-c3nc4ccccn4c3NCc3ccccc3)cc2)c1	-	-	-	?	0	-
CN(C)c1cccc(C(=O)Nc2cccc(S(=O)(=O)NC3=NCCC3)c2)c1	2.82µM	2.24µM	21.3µM	?	?	-
Cc1ccc2c(c1)COc1c3ccc(C(=O)N[C@@H](CO)C(C)C)cc3nn1-2	1.8µM	3.5µM	6.7µM	?	?	-
O=C(/C=C/c1ccco1)NC(=S)Nc1ccccc1	0	?	27µM	?	0	-
O=c1/c(=C/c2ccco2)sc2nc(-c3ccccc3Br)nn12	0	0	6.7µM	0	0	0
N=C(N)SCCSC(=N)N	-	-	-	-	-	0[9.22 µM]
COC(=O)c1c(N(S(C)(=O)=O)S(C)(=O)=O)sc2c1CCN(c1ncc(C(F)(F)F)cc1Cl)C2	0	0	0	0	0	0
Clc1ccc(OCc2noc(-c3ccsc3)n2)c(Cl)c1	2µM	4µM	4.3µM	?	?	-
CCC(C)(C)NC(=O)/C=C/c1cnc2ccccc2n1	0	?	10.7µM	?	?	?
CCn1cnc2cc(NC(=O)c3ccco3)ccc21	2.82µM	1.58µM	10.7µM	?	18.4µM	5.01µM
Nc1ccc(Nc2nc(-c3cc4ccccc4oc3=O)cs2)cc1	?	?	2.4µM	?	?	?
CN(C)CC(O)Cn1c2ccc(Br)cc2c2cc(Br)ccc21 (configuration not stated)	-	-	-	-	-	0
NC(=O)c1ccc(-c2ncc(-c3ccccc3)o2)cc1	0.28µM	?	2.1µM	?	0.18µM	0.5µM
COc1ccc(Oc2c(C=O)c3ccccc3n2C)cc1	0	0	0	0	0	0
COc1ccc(-n2c(=O)c3sc4ccccc4c3n(C)c2=O)cc1	-	-	0	-	-	0
CCn1cnc2cc(NCc3ccncc3)ccc21	0	0	0[2.3 µM]	0	0	-
SMILES	NPC1 prom act	Rab9 prom act	FLuc counter	ELG1 DNA repair	ELG1 genotox	SMN2 splice enh
CCCC[n+]1ccc(-c2nc3ccc([N+](=O)[O-])cc3[nH]2)cc1	0	?	?	?	0	11.2µM
C/C(=N\NC(=O)c1cc2c(s1)CCC(C)C2)c1ccc[nH]1 (configuration not stated)	1.8µM	1.6µM	0.76µM	?	?	-
COC(=O)c1cccnc1-n1c(=O)c2cccnc2n(CC(=O)Nc2cccc(C)c2)c1=O	-	-	0	-	-	0
CS(=O)(=O)N1CCN(C(=O)c2cc(-c3cccnc3)nc3ccc(Cl)cc23)CC1	0	0	0	?	0	0
Cc1csc(NC(=O)CSc2nsc(SCC(=O)Nc3nc(C)cs3)c2C#N)n1	2.5µM	1.6µM	?	?	?	11µM
O=C(CCNC(=O)c1ccc([N+](=O)[O-])cc1)Nc1ccc(Cl)c(S(=O)(=O)N2CCOCC2)c1	0	0	0	18µM	0	-
COc1cc(OC)cc(C(=O)Nc2cccc(NC(C)=O)c2)c1	0	0	0	0	0	0
CC(C)COC(=O)Cn1nnc2sc(-c3ccccc3)cc2c1=O	-	-	0	-	-	0
Cc1cccc(NC(=S)NC(=O)/C=C/c2ccco2)n1	?	3.5µM	?	?	?	0
Cn1nc(C(F)(F)F)c(/C=N/OC(=O)c2ccccc2)c1Cl	0	0	?	0	0	0
O=C(Nc1ccc(N2CCCC2)cc1)C(Cl)c1ccccc1 (configuration not stated)	0	0	8.49µM	?	0	0
CCC(CC)C(=O)Nc1ccc2nc(SCC(=O)N3CCOCC3)sc2c1	-	-	0	-	-	-
COc1ccc(N2CCN(C(=O)Cn3cnc4nc5c(cc4c3=O)CCCC5)CC2)cc1	-	-	0	-	-	-
CC1CCCCN1C(=O)CSc1ccc(-c2ccc(F)cc2)nn1 (configuration not stated)	0	0	?	0	0	0
O=C(Nc1ccc([N+](=O)[O-])cc1)c1ccccc1F	?	2.8µM	?	?	0	16µM
C[C@H](NC(=O)c1ccc(Cl)c(Cl)c1)c1ccc(-c2ccccc2)cc1	-	-	-	-	-	0[9.22 µM]
Cc1ccc(C(=O)NCCSC(C)(C)C)cc1	0.5µM	0.56µM	?	?	1.8µM	10µM
CCS(=O)(=O)N1Cc2ccccc2CC1C(=O)Nc1cccc(OC)c1 (configuration not stated)	0	0	?	2.31µM	0	-
Cn1c(O)c(N=NC(=S)Nc2ccccc2F)c2cc(S(=O)(=O)N3CCOCC3)ccc21	0	0	0	1.8µM	0	0
COCCNC(=O)c1ccc2c3n(nc2c1)-c1ccc(C)cc1CO3	0.71µM	1.1µM	6.7µM	?	?	-
O=C(Nc1ccc(N2CCOCC2)cc1)c1cnsn1	?	?	0.953µM	?	0.164µM	2.82µM
Cc1noc(/C=C/c2ccccc2F)c1S(=O)(=O)N1CCC(C(=O)Nc2ccc(C#N)cc2)CC1	-	-	0	-	-	-
CN(C)c1ccc(N/C=C/C(=O)c2ccccc2)cc1	2.8µM	3.2µM	0.27µM	?	0.73µM	3.2µM
CS(=O)(=O)c1ccc2nc(NC(=O)Oc3ccccc3)sc2c1	0	0	?	0	0	0
O=C(COc1ccccc1Br)NCc1ccco1	0	0	?	?	0	0
SMILES	NPC1 prom act	Rab9 prom act	FLuc counter	ELG1 DNA repair	ELG1 genotox	SMN2 splice enh
Cc1noc(C)c1CSc1nc2ccccc2c(=O)n1-c1ccccc1	0	0	0	0	?	?
O=C(CCn1c(=O)c2ccccc2n(Cc2cccc(F)c2)c1=O)NCc1ccc2c(c1)OCO2	-	-	0	-	-	0
Cc1nc(NC(=O)c2ccccc2)sc1-c1csc(NCc2ccco2)n1	0	0	13.5µM	14.6µM	0	0
Cc1ccnc2ccc(-c3nc4ccccc4o3)cc12	?	3.5µM	5.4µM	?	?	18µM
CCOc1ccc(-c2cc(CCCC(=O)Nc3cc(OC)ccc3OC)no2)cc1	0	0	6µM	0	0	0
Cc1ccc(S(=O)(=O)Nc2ccc3nc(C)sc3c2)cc1	0	0	0	0	0	0
COC(=O)C1CCN(C(=O)/C=C/c2ccc(OC)cc2)CC1	0.28µM	1.1µM	21µM	?	2.3µM	-
Cc1cc(/C=C2\SC(N)=NC2=O)c(C)n1-c1ccc(F)cc1	0	0	0.85µM	?	0	-
COc1ccccc1CNc1ncnc2ccc(-c3ccc(N(C)C)cc3)cc12	-	-	-	-	-	0
